Source: PubChem
TRPV1 PAM = HTS Assay for Compounds that Act as Potentiators of the Vanilloid Receptor 1; Transient receptor potential cation channel subfamily V member 1 (Homo sapiens), Q8NER1; TRPV1-expressing cells, Fluo-8 calcium influx, capsaicin EC20 potentiation; potentiation, % at 8.33 µM; hit rate 0.02% among 320,000; in the data active = potentiation above about 80%; inconclusive = between about 30% and that limit; note: 0% is about no effect
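Cells expressing TRPV1 were dye-loaded with Fluo-8 and read kinetically: 10 s baseline, 3 min after compound (agonist portion), then 2 min after EC20 capsaicin (allosteric enhancer portion). Calcium-bound dye fluorescence at 480/520 nm.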
hERG WT inh = qHTS for Inhibitors of KCHN2 3.1: Wildtype qHTS; Voltage-gated inwardly rectifying potassium channel KCNH2 (Homo sapiens), Q12809; U2OS, BacMam KCNH2, thallium flux FluxOr; active compounds read low; activity change, % at 1.84 µM; hit rate 0.37% among 340,000;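 active = maximum activity change below -70%; inconclusive = maximum activity change between -70% and -50%; inactive = maximum activity change above -50%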; note: % is set by controls: 0 for no effect and ±100 for the full control effect
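U2OS cells were transduced with wild-type KCNH2 virus (2.03 x 10^8 / mL) for 4 h at room temperature, then cultured overnight at 37 C. Thallium flux was read with FluxOr dye. Rate constants were normalized to DMSO controls.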
TRPV1 agonist = HTS Assay for Compounds that Act as Agonists of the Vanilloid Receptor 1. hit rate 0.19% among 320,000. activation, % at 8.33 µM. TRPV1-expressing cells, Fluo-8 calcium influx, agonist mode. AID 540275, 2011; in the data active = activation above about 80%; inconclusive = between about 30% and that limit; note: 0% is about no effect
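TRPV1-expressing cells were cultured overnight at 35.5C and loaded with Fluo-8 calcium dye for 40 to 90 min at room temperature. After a 10 s baseline, compound was added and calcium influx was read kinetically for 3 min (ex 480/em 520 nm).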
KCNH2 3.1 block = qHTS for Inhibitors of KCHN2 3.1: Mutant qHTS; activity change, % (tested at about 1.8 µM); AID 720553, 2013; U2OS KCNH2 3.1, thallium flux FluxOr; active compounds read low; hit rate 0.95% among 340,000;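 active = maximum activity change below -70%; inconclusive = maximum activity change from -70% to -50%; inactive = maximum activity change above -50%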;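 note: thallium influx rate constant from kinetic fluorescence after stimulation buffer; % is set by controls: 0 for no effect and ±100 for the full control effect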
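Channel expression came from 3.1 mutant virus (1.77 x 10^8 /mL) applied to suspended U2OS cells for 4 h. Flux was tracked with FluxOr dye plus Red40 quencher, and kinetic rate constants normalized to controls.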
Starred values were filed as active, the others as inactive; i = inactive; u = inconclusive; x = no result given; + = active, no number. Hits are enriched below; roughly 1.2% of the tested compounds scored in any of these assays.

SMILES	TRPV1 PAM	hERG WT inh	TRPV1 agonist	KCNH2 3.1 block
CC(=O)c1ccc(NC(=O)CN2CCN(CC(=O)Nc3ccc(C(C)=O)cc3)CC2)cc1	-15.1	5.7	-1.3	-102.0*
O=[N+]([O-])c1ccc(/C=N/Nc2nc(N3CCCCCC3)nc(N3CCCCCC3)n2)o1	18.0	-7.1	-0.4	-22.2
S=c1[nH]nc(Nc2ccc(Cl)cc2)s1	4.5	11.6	-12.8	-90.7*
CCOC(=O)c1ccccc1NC(=O)CSc1nnc(Cc2cccn2C)n1-c1ccc(F)cc1	-5.2	-87.5*	6.7	-11.0
CC(C)Sc1nc2c(c(=O)[nH]c(=O)n2C)n1Cc1ccc(Cl)cc1	26.0	12.3	9.4	5.1
O=C(NCCC1=CCCCC1)c1ccc(Cl)c(S(=O)(=O)N2CCOCC2)c1	-13.0	-2.8	81.8*	0.9
COC(=O)[C@H]1C[C@@]2(O)CN(S(=O)(=O)c3ccc(C)cc3)C[C@@]2(OC(=O)NCc2ccccc2)C[C@H]1C(=O)OC	x	-4.9	x	-6.1
CC(C(=O)Nc1ccccc1-c1ccccc1)N1CCN(Cc2ccccc2)CC1 (stereo not drawn)	-24.0	-18.5	-4.2	-76.0*
CCCCN(C)C(=S)Nc1ccsc1C(=O)OC	4.2	-7.4	6.1	-154.5*
C(#Cc1ccccc1)C[N+]1(CC#Cc2cccc3ccccc23)CCCC1	-5.5	-15.4	-3.5	-79.6*
C/C(=N/NC(=O)CN1CCN(Cc2ccccc2)CC1)c1ccc([N+](=O)[O-])cc1	8.1	-10.8	0.3	-79.1*
COc1ccc(-c2noc(CCC(=O)N3CCN(c4ccccc4F)CC3)n2)cc1	x	-11.1	x	2.7
COc1ccc(-n2c(COc3ccc(C)cc3)nnc2SCc2ccc(C#N)cc2)cc1	-9.2	13.5	u	-34.1
COCC1CCN(C(=O)c2ccc3nc(Cc4cccc(Cl)c4)oc3c2)CC1	x	6.8	x	-6.2
CCN(c1ccc(NC(=O)c2ccc(Cl)nc2)cc1)C(C)C	-11.0	-14.5	84.3*	14.5
CCN1C(=O)C(CC(=O)Nc2ccc(OC)cc2)N(CCc2ccc(F)cc2)C1=S (stereo not drawn)	7.7	-12.7	10.9	13.0
CCOC(=O)CNC(=O)CSc1nc(C(C)C)nc2c1cnn2-c1ccccc1	x	-8.9	x	2.6
COc1ccc(CC(=O)Nc2ccc(S(=O)(=O)N3CCCC3)cc2)cc1OC	x	-1.2	x	32.2
Cc1ccc(C(=O)NC(=S)Nc2ccc(CN3CCCCC3)cc2)c(C)c1	-0.7	27.3	0.4	-72.7*
CCOc1ccc(/C=N/NC(=O)c2csc(C)c2C)c(OCC)c1	-3.5	-8.3	10.3	-80.8*
COc1ccc(S(=O)(=O)N2CCN(CC(=O)Nc3ccccc3Cl)CC2)cc1	u	4.0	8.3	-88.1*
O=C(Nc1ccc(F)cc1)N1CCCN(c2nccc(C(F)(F)F)n2)CC1	-14.5	-2.6	u	-13.7
O=C(CI)Nc1cccc2cccnc12	-10.5	x	3.0	x
Cc1cccc(C)c1OCc1cc(C(=O)NC2CCC2)no1	-11.8	12.5	u	-94.2*
COc1ccccc1/C=N/NC(=O)c1csc(C)c1C	9.5	-0.1	1.9	x
SMILES	TRPV1 PAM	hERG WT inh	TRPV1 agonist	KCNH2 3.1 block
CC1(C)NC(=O)N(CC(O)CNC23CC4CC(CC(C4)C2)C3)C1=O (stereo not drawn)	2.5	-99.9*	-0.8	8.1
c1ccc(CNc2cccnc2)cc1	x	-24.4	x	10.9
O=C(Nc1ccc(Br)cn1)c1ccc(Cl)s1	12.5	-7.1	98.9*	-22.0
CSc1ccccc1NC(=O)CN(C)CC(=O)NCc1ccccc1	-18.6	-4.4	19.7	-1.0
[O-][N+](=C(c1ccccc1)c1ccccc1)c1ccccc1	x	2.4	x	-6.6
COc1ccc(-c2cc(C(F)(F)F)nc(SCC(=O)NCc3cnn(C)c3C)n2)cc1OC	-14.2	-174.0*	u	2.5
CCC(C)c1ccccc1N1CC(C(=O)NCCCn2nc(C)cc2C)CC1=O (stereo not drawn)	-14.9	4.2	1.0	1.5
